VDR inh: vitamin D3 receptor (human) inhibition; P11473; VDR-SRC2-3 peptide fluorescence polarization, 2 h; Potency, µM, actives largely listed as inhibitors; 400,000 tested, 0.93% active
Target sequence (P11473 whole entry, looked up): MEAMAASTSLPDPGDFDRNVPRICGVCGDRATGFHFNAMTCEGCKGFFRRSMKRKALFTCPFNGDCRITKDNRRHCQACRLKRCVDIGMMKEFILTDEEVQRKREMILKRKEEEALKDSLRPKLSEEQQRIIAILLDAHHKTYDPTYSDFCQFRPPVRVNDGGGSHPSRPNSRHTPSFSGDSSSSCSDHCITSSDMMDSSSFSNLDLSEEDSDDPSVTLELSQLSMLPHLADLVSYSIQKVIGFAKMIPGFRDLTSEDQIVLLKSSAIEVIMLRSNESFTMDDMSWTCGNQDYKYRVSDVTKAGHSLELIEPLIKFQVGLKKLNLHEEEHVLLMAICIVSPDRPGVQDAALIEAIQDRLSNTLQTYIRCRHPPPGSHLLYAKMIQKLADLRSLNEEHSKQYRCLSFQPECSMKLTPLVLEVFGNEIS
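Two reagent solutions held at 4 deg C in the dark were dispensed, compounds pinned at 23 nl, and the mixture incubated 2 h at room temperature. Read-out: fluorescence polarization of VDR–SRC2-3 peptide binding.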
TDP1 cell CPT: growth inhibition of DT40 Tdp1-/-;hTDP1 cells with camptothecin (screen for TDP1 inhibitors) | chicken DT40 Tdp1-/-;hTDP1 cells + 20 nM CPT, ATP luminescence, 48 h | Potency, µM (highest dose often 46.2 µM), hits mostly inhibitors | 420,000 tested, 12% active | AID 686979; also: nearly all actives have a fitted effect of over 55% in size
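Cell growth measured by CellTiter-Glo luminescence after a minimum 48 h, 37 C compound exposure with 20 nM CPT in Tdp1-knockout DT40 cells stably expressing hTDP1, seeded 400/well; qHTS titration format.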
PLK1 PBD block: inhibitors of human PLK1 polo-box domain binding. P53350. Plk1 PBD binding of FITC phosphopeptide, fluorescence polarization. Potency, µM, hits mostly inhibitors. 360,000 tested, 2.8% active. AID 720504; also: series mostly up to about 57 µM; nearly all actives have a fitted effect of over 65% in size
KAT2A inh: blocks human GCN5L2 histone acetyltransferase; 390,000 tested, 0.21% active; AID 504327; GCN5L2 HAT assay, ThioGlo1 CoA-SH fluorescence; Potency, µM (highest dose often 58.9 µM), hits mostly inhibitors
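Compounds, pin-transferred from DMSO stocks, meet 20nM GCN5L2 for 15 min before the reaction begins with H3(1-25) peptide (75uM) and acetyl-CoA (70uM). Thiol-reactive ThioGlo1 reports CoA release over 20 min at room temperature.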
TDP1 block: inhibitors of human tyrosyl-DNA phosphodiesterase TDP1 | Q9NUW8 | recombinant TDP1, AlphaScreen DNA substrate cleavage | Potency, µM (highest dose often 130 µM), usual class: inhibitors | 350,000 tested, 0.28% active; also: nearly all actives have a fitted effect of over 40% in size
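Recombinant E. coli-expressed Tdp1 (1 nM) preincubated with compound 15 min at RT, then 5'-biotin/3'-phosphotyrosine-FITC DNA substrate (15 nM) added for 5 min. AlphaScreen beads (10 ug/ml) added, 10 min RT; tyrosine-FITC cleavage read as signal loss.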
TDP1 cell noCPT: qHTS for Inhibitors of human tyrosyl-DNA phosphodiesterase 1 (TDP1): qHTS in cells in absence of CPT | DT40 Tdp1-/- hTDP1 cells, no CPT, ATP luminescence, 48 h | Potency, µM (titrated, usually from 46.2 µM), usual class: inhibitors | 420,000 tested, 15% active; also: nearly all actives have a fitted effect of over 55% in size
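A cellular qHTS used chicken DT40 cells lacking endogenous Tdp1 but carrying stably transfected human TDP1. Compounds were applied without camptothecin, and cell growth kinetics were judged by ATP-dependent luminescence after ≥48 hr.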
A number is an active result; n = inactive; u = inconclusive; x = no result shown; [ ] = another dose, or the depositor's remark. Only some compounds are listed: those with a hit (about 18% of all), similar ones and a draw of the others. Calls follow the shape of the dose curve; as a rule, active = well fitted curve in the direction sought with a large enough effect; inconclusive = small, poorly fitted or top-dose-only effect, or another doubt; inactive = no such curve, though single readings can be large; an effect the other way counts as inactive or inconclusive.

SMILES	VDR inh	TDP1 cell CPT	PLK1 PBD block	KAT2A inh	TDP1 block	TDP1 cell noCPT
CN(CC(=O)Nc1ccccc1C(F)(F)F)Cc1c(O)ccc2ccccc12	u	n	12µM	n	n[0.0935 µM]	n
Cc1ccc(NC(=O)Cc2ccc3c(c2)CCCC3)cc1C	n	n	u	n	n	n
CC(O)(COc1ccccc1)c1ccc2c(c1)CN(Cc1cccnc1)CCO2 (configuration not stated)	x	n[9.04 µM]	x	x	x	n
O=C(O)CCSc1ccc([N+](=O)[O-])cc1[N+](=O)[O-]	u	u	11.9µM	n	n	u
COc1ccc(NC(=O)CN2CCN(S(=O)(=O)N3CCCCCC3)CC2)cc1	n	n	n	n	x	n
Cc1c(CCNC(=O)C(C)(C)C)sc2nc(-c3ccc(F)cc3)nn12	n	u	x	n	n	26µM
CCC1C(=O)C(C)(C)C(=O)OC1c1ccc([N+](=O)[O-])cc1 (configuration not stated)	n	n	n	n	x	n
N#Cc1ccccc1NC(=O)COc1ccccc1C(=O)Nc1ccccc1	n	16µM	n	n	n	u
Cc1ccc(Nc2nc(CSc3nnc(-c4ccc(F)cc4)n3C)cs2)cc1	n	15µM	n	n	n	u
CCOC(=O)C1=C[C@@H](C(C)C)N(S(=O)(=O)c2ccc(C)cc2)[C@H]1c1ccc(C(F)(F)F)cc1	x	u	n	x	x	12µM
C=CCn1c2ccccc2c2nnc(SCCN3CCCCC3)nc21	n	n	n	n	x	18µM
Cn1cc(S(=O)(=O)CC(=O)N2CCc3ccccc32)c2ccccc21	n	n	n	n	n	u
Cc1cc(C)c2c(c1)C1C=CCC1C(c1ccc(S(=O)(=O)N3CCOCC3)cc1)N2 (configuration not stated)	n	n	n	n	n	n
O=CN/N=C/c1c(O)ccc2ccccc12	n	7.31µM	n	n	n	6.51µM
Cc1ccc2c(c1)N(C(=O)c1ccco1)C(C)(C)c1ssc(=S)c1-2	n	n	n	n	n	u
Cc1cccc(NS(=O)(=O)c2cc3c(cc2C)NC(=O)CO3)c1	n	u	n	u	x	u
O=C1OCC=C1NNC(=O)c1cccnc1	n	n	n	n	n	n
Brc1ccc2c(c1)C(C1=NCCN1)c1ccccc1CS2 (configuration not stated)	n	7.3µM	n	n	n	5.8µM
COc1ccccc1-c1cc(NC(=O)COc2ccccc2Cl)n(-c2ccccc2)n1	n	n	x	n	n	n
COc1ccc(NC(=O)c2cc(C3CCCCN3S(C)(=O)=O)on2)c(C)c1 (configuration not stated)	x	n	n	x	x	n
N#Cc1nc(Nc2cccc(F)c2)nc(NC2CCCC2)n1	x	x	x	x	n	x
Cn1cnnc1SCC(=O)Nc1ccc(OC(F)F)cc1	n	n	n	n	n	n
CC12C=CC(=O)C=C1[C@@H](F)CC1C2C(O)CC2(C)C1CC[C@]2(O)C(=O)CO (some centres not stated)	n	x	x	n	n	x
Cc1cc(C(=O)Nc2c(F)cc(F)cc2Br)cs1	n	u	n	n	n	n
Cc1ccc(C(=O)N2CCC(C(=O)NC3CCCC3)CC2)cc1	n	n	n	n	x	n
COCCn1ccc2c(OCC(=O)NCc3ccc(C)cc3)cccc2c1=O	n	n	n	n	x	n
CCN1CCN(C(=O)c2ccc3c(c2)N(Cc2ccc(Cl)cc2)C(=O)c2ccccc2S3(=O)=O)CC1	n	u	x	n	n	23µM

Screens deposited in PubChem by National Center for Advancing Translational Sciences (NCATS).
